Source: PubChem BioAssay AID1159580 (chemical genetic matrix, 2015)
In all, about 5,500 compounds went through this assay and about 2,000 (36%) were called active. Roughly 18% stayed inconclusive and do not appear here. Rule as the data show it: active = normalized growth mostly below about 0.91 (no sharp cut-off); inconclusive = no clear call, values can overlap the other calls; inactive = mostly above about 0.92. The list shows a part of the results.

Assay: chemical genetic growth profiling, strain panel (AID 1159580);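 also: tested at 20 µM; growth read once vehicle control cultures reached saturation at 30 °C; 1 = growth at the plate median or of vehicle wells; lower values mean less growth of the strain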
Details: S. cerevisiae deletion strains, growth OD

Measured: normalized growth

COC(=O)C1=C(C)NC(C)=C([N+](=O)[O-])C1c1ccccc1C(F)(F)F (stereo not given)
inactive: locus YAL040C, strain CLN3, hits give low values 0.982 | locus YCL061C, strain MRC1 (second series), hits give low values 1 | locus YER002W, strain NOP16, hits give low values 0.991 | locus YGR078C, strain PAC10, hits give low values 0.94 | locus YNL175C, strain NOP13, hits give low values 0.976 | locus YNL197C, strain WHI3, hits give low values 1.04 | locus YNL224C, strain SQS1, hits give low values 0.987 | locus YNL322C, strain KRE1, hits give low values 1.01 | locus YOR083W, strain WHI5 (second series), hits give low values 1 | locus YPL055C, strain LGE1, hits give low values 1.01
